# Rows were chosen to be rich in hits. Some 4.8% of all compounds tested hit in one or more screens of this group.
# SMARCA2 activ: SMARCA2 function activation, primary screen; MG213 cells, MMTV-luciferase reporter, dexamethasone, overnight; activation, % at 9.1 µM; 370,000 compounds, 1% hits; AID 652017; in the data active = activation above about 7.8%;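 note: 0% = vehicle wells and 100% = reference activator wells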
# ssDAF12 agonist: activates DAF-12 receptor from parasite S. stercoralis; HEK293 ssDAF-12/GRIP1 lit1-tk-luc reporter, luminescence; % of 3 µM dafachronic acid response; activation, % at 6.8 µM; 370,000 compounds, 1% hits; AID 652126;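 active = activation above the mean over all tested compounds plus 3 SD, cut at about 0.9% in these data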;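 note: 0% = DMSO-only wells and 100% = 3 µM delta7-dafachronic acid wells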
# DAX1 inh-1: inhibitors of human orphan nuclear receptor DAX1 (NR0B1); inhibition, % at 6.75 µM; AID 504766; 340,000 compounds, 0.99% hits; HEK293 Gal4-DAX1 luciferase reporter, luminescence;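 active = inhibition above the mean over all tested compounds plus 3 SD, cut at about 4.2% in these data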;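 note: 0% = DAX1-transfected cells with DMSO and 100% = empty-vector control cells with DMSO; inhibition shows as a rise in luminescence from relieved DAX1 repression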
# Target sequence (P51843 207-470 limits assumed): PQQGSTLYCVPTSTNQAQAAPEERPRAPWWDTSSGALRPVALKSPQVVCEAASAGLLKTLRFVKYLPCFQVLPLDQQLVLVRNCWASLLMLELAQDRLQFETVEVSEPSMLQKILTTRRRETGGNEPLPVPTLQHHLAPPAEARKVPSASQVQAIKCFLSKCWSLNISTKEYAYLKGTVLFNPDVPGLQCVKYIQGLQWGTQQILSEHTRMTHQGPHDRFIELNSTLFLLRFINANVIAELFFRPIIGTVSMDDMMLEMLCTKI
# hgDAF-12 ag: agonists of H. glycines DAF-12 nuclear receptor; 370,000 compounds, 1.8% hits; activation, % at 6.8 µM; HEK293 GAL4-hgDAF12 UAS-luciferase reporter, agonist luminescence; normalized to butyrate control;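 active = activation above a cutoff set at the mean of all screened compounds plus 3 SD, cut at about 10% in these data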;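 note: 0% = DMSO wells and 100% = sodium butyrate wells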
# DAX1 inh-2: blocks DAX1 repression of SF-1 activated StAR promoter | HEK293T StAR-luciferase reporter, SF-1/DAX-1 repression relief | inhibition, % at 6.8 µM | 370,000 compounds, 1.1% hits | AID 652010;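 active = inhibition above the mean over all tested compounds plus 3 SD, cut at about 3.6% in these data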;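 note: 0% = DAX-1 cells with DMSO and 100% = cells lacking DAX-1 with DMSO; higher inhibition means more luminescence from relief of DAX-1 repression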
# hcDAF12 agonist: activates DAF-12 receptor from parasite H. contortus. HEK293 hcDAF-12 lit1-tk-luc reporter, luminescence; 0% DMSO, 100% Δ7-dafachronic acid. activation, % at 6.8 µM. 370,000 compounds, 1.4% hits. AID 652067;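 active = activation above the mean of all tested compounds plus 3 SD, cut at about 5.5% in these data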;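 note: 100% = response to 3 µM Δ7-dafachronic acid high control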
# The depositor's hits bear a star; . = not tested or not shown.
SMILES,SMARCA2 activ,ssDAF12 agonist,DAX1 inh-1,hgDAF-12 ag,DAX1 inh-2,hcDAF12 agonist
CC(C)(C)c1ccc(C(=O)N2CCCC2)s1,0,0,5.8*,2,1,0
CCCCC(=O)Nc1cnc(NC(=O)c2cccs2)cc1C,1,0,2,12*,2,4
O=C(COC(=O)CCCC1=NS(=O)(=O)c2ccccc2N1)Nc1ccc(Br)cc1,-1,-1,-1,-2,4.1*,-2
O=C(COC(=O)[C@H](Cc1c[nH]c2ccccc12)NC(=O)c1ccc(Cl)cc1)Nc1ccc2c(c1)OCO2,0,0,1,11*,1,1
CCOC(=O)C1=NNC(C(=O)O)C1c1ccccc1 (centres undefined),6,0,0,10*,-1,6.0*
Cc1ccc(-c2ccc(/C=N/NC(=S)Nc3ccccc3)o2)cc1[N+](=O)[O-],-3,-2,0,0,-1,1
Cc1cccn2cc(CSc3ccccc3N)nc12,4,0,1,12*,4.0*,3
O=C(CNC(=O)c1ccc(N2C(=O)c3ccccc3C2=O)cc1)OCC(=O)c1ccc(Cl)cc1,-3,1.7*,-1,-1,0,-1
Clc1ccc(C2Nc3ccccc3-n3cccc32)cc1 (centres undefined),1,1.1*,1,3,-1,5
CSc1cccc(NC(=S)N(CCC(C)C)C(C)c2ccncc2)c1 (centres undefined),-2,-1,4.7*,3,0,0
COC(=O)N1[C@H](C)C=C[C@]1(Cc1ccccc1)C(=O)OC,0,-1,3,2,-1,0
Cc1ccc(C(=O)COC(=O)CNC(=O)c2ccc(N3C(=O)c4ccccc4C3=O)cc2)cc1C,-3,-1,1,0,0,1
Cc1ccc(-c2cn(-c3ccccc3F)c(=S)[nH]2)cc1,0,1,4.4*,11*,1,3
O=C(N/N=C/c1ccc([N+](=O)[O-])o1)c1ccc2c(c1)OCO2,-8,-2,-3,-13,-6,-6
CCN(CC)C(=O)Oc1ccc2oc(=O)cc(-c3cc4cccc(OC)c4o3)c2c1,5,-1,0,5,0,2
Cc1nn(-c2ccccc2)c(N2CCCC2)c1/C=C1\N=C(c2ccc(F)cc2)OC1=O,-3,-1,0,0,0,0
COc1ccc(/C=N/NC(=O)c2ccc(Cl)c(S(N)(=O)=O)c2)cc1OCC(N)=O,-3,-1,0,2,0,0
O=C(Nc1ccc(F)c(Cl)c1)c1csc([C@H]2C[C@H](O)[C@@H](CO)O2)n1,0,-1,.,8,1,1
COc1ccc(NC(=O)COc2ccc(S(=O)(=O)N3CCOCC3)cc2C)cc1OC,-2,-1,-1,1,-1,-1
Cc1cccc(C2=NN(c3ccccc3)[C@@H](C(=O)N3CCOC3=O)[C@@H]2c2ccc([N+](=O)[O-])cc2)c1,-1,-1,0,-3,1,0
CSCCC(NC(=O)c1cc(S(=O)(=O)N2CCOCC2)ccc1C)c1nc2ccccc2[nH]1 (centres undefined),-3,0,1,-2,0,1
CS(=O)(=O)N1N=C(c2ccco2)CC1c1ccc(Br)cc1 (centres undefined),-3,0,1,8,2,3
COc1ccc2oc(C(=O)NNC(=O)c3ccc(F)cc3)c(C)c2c1,0,-1,3,3,1,1
Cc1cc(Br)ccc1OCc1nnc(-c2ccccc2)o1,4,-1,.,4,1,1
Cc1cccc(C)c1NC(=O)C(c1ccncc1)n1c(=O)c(-c2cc3ccccc3[nH]2)nc2ccccc21 (centres undefined),-2,1.0*,.,11*,2,6.4*
Cc1oc(-c2ccccc2F)nc1CS(=O)(=O)CC(=O)N1CCc2ccccc21,2,-1,1,2,0,2
CSCC[C@H](NC(=O)OC(C)(C)C)C(=O)N1CCC(C(=O)N[C@@H](C)C(=O)NC(C)c2ccccc2)CC1 (some centres undefined),1,-2,8.3*,2,0,-2
COC(=O)[C@]12C[C@H](CC(=O)NCCc3ccccc3OC)C(=O)N(Cc3ccccc3)C1=C[C@H](C1CCCC1)O[C@@H]2C,-3,-1,.,-2,-1,-1
